Assay outcomes as filed in PubChem.
Bead autofluor: counter-screen for toxin protease inhibitors: compound fluorescence; compound autofluorescence counterscreen, microsphere flow cytometry; hits give high values; fluorescence intensity (concentration not given with the values); hit rate 3.1% among 360,000; AID 624483; in the data active means fluorescence intensity above about 16000; inconclusive means no clear call, values can overlap the other calls
SARS 3CLpro inh: SARS-CoV 3CLpro protease inhibitors, primary screen, biochemical, quenched FRET; recombinant SARS-CoV 3CLpro, quenched FRET peptide cleavage; inhibition, % at 6 µM; hit rate 0.14% among 290,000; AID 1706, 2009; in the data active means inhibition above about 12%
BoNT A protease: BoNT/A light chain protease inhibitors, primary screen, biochemical, flow cytometry, MLPCN library. Botulinum neurotoxin type A light chain protease (Clostridium botulinum A str. ATCC 3502). multiplex microsphere protease substrate cleavage. inhibition, % at 10 µM. hit rate 0.17% among 360,000; further: plate controls were buffer without enzyme for full effect and enzyme alone for no effect
CCHF vOTU inh: CCHFV vOTU protease inhibitors, primary screen, biochemical, Pep-AMC substrate, fluorescence; hit rate 0.55% among 370,000; Crimean-Congo hemorrhagic fever virus L polyprotein viral ovarian tumor (vOTU) protease …; AID 651958, 2012; inhibition, % at 11.5 µM; in the data active means inhibition above about 30%; further: 0% = vehicle wells with enzyme and 100% = no enzyme wells
Anthrax LF prot: Bacillus anthracis LF protease inhibitors, primary screen, biochemical, multiplex microsphere, MLPCN library; Lethal factor (Bacillus anthracis), P15917; hit rate 0.12% among 360,000; inhibition, % at 10 µM; multiplex microsphere protease cleavage assay; further: plate controls were buffer without enzyme for full effect and enzyme alone for no effect
Target sequence (P15917 whole entry, looked up): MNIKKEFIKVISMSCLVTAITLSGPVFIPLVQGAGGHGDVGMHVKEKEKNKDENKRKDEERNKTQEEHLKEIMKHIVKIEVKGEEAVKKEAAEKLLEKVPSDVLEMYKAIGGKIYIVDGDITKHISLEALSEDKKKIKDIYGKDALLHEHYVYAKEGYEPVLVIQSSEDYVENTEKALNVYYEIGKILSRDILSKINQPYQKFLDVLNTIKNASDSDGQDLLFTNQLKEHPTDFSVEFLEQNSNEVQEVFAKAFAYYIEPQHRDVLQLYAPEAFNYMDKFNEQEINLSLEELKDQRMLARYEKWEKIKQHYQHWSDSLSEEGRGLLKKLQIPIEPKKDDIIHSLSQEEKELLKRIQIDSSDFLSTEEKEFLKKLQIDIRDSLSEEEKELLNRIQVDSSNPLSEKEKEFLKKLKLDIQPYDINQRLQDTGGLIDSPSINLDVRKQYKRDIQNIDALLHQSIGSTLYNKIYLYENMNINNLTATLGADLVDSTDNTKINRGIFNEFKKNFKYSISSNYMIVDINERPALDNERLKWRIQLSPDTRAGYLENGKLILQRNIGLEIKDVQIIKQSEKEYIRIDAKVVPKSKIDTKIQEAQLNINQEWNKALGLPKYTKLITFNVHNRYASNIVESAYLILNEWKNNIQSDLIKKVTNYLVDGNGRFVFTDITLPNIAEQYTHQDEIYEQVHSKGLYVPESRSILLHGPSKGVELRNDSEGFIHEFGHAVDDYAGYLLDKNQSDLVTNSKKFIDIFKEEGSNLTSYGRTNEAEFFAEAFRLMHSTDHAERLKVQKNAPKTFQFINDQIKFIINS
BoNT F protease: BoNT/F light chain protease inhibitors, primary screen, biochemical, flow cytometry, MLPCN library; hit rate 0.22% among 360,000; Botulinum neurotoxin type F light chain protease (Clostridium botulinum); Multiplex microsphere protease cleavage assay; inhibition, % at 10 µM; AID 588497, 2011; in the data active means inhibition above about 35%, passing the limit was not always enough; inconclusive means no clear call, values can overlap the other calls; further: plate controls were buffer without enzyme for full effect and enzyme alone for no effect
Numbers without * were called inactive; ? = inconclusive; nt = no result given. Most compounds without a hit are left out; they make up all but 3.9% or so of the library. Unless noted, no stated cut-off is given here; in the data, active means inhibition above about 30%; inconclusive means no clear call, values can overlap the other calls; inactive means below that.

SMILES	Bead autofluor	SARS 3CLpro inh	BoNT A protease	CCHF vOTU inh	Anthrax LF prot	BoNT F protease
O=C(C1CCN(S(=O)(=O)c2ccc3[nH]c(=O)oc3c2)CC1)N1CCCC1	nt	nt	nt	-2	nt	nt
Cc1sc(-c2ccccn2)nc1OC(=O)c1ccc(F)cc1F	3596	3	2	-1	-1	9
C=CCN(Cc1ccc2c(c1)OCO2)C(C#CC1CC1)C(C)C (centres undefined)	nt	nt	nt	-3	nt	nt
O=C(NNC(=O)C1CCCO1)c1ccc([N+](=O)[O-])cc1 (centres undefined)	3431	1	1	-1	2	-9
COc1c(OC(C)=O)ccc(/C=C/c2ccc3ccccc3n2)c1[N+](=O)[O-]	23285*	5	-1	18	1	-6
CCN(c1ccc(NC(=O)COC(=O)c2ccc(S(=O)(=O)N3CCCC3)cc2)cc1)C(C)C	24507*	-2	-3	-5	-5	-10
CN1C(=O)c2cc(NC(=O)c3ccc(F)cc3)ccc2OC[C@H]2O[C@H](CC(=O)NC3CCC3)CC[C@H]21	nt	nt	nt	-6	nt	nt
COc1ccccc1NC(=O)CCC(=O)O	5907	-1	0	5	-1	-2
CC(=O)c1cccc(NC(=O)CSc2nnc(-c3ccc(S(=O)(=O)N4CCCC4)cc3)o2)c1	21749*	3	1	-2	1	4
Cc1ccc(N2CN=c3s/c(=C\c4ccccn4)c(=O)n3C2)cc1	18880*	6	?	-2	1	4
O=C(CSc1nnc(COc2ccccc2)n1Cc1ccco1)Nc1ccc(OCc2ccccc2)cc1	nt	nt	nt	15	nt	nt
CC1CCCC(C)N1C(=O)C1CC(c2ccc(F)cc2)=NO1 (centres undefined)	17330*	1	-3	5	0	-4
O=[N+]([O-])c1ccc(Cl)c(/C=N/n2c(-c3ccncc3)n[nH]c2=S)c1	4200	1	4	-8	37*	?
CCCCNC(=O)Nc1cc(C(F)(F)F)c[nH]c1=O	24583*	-2	-3	0	-1	-6
O=S1(=O)c2ccc(Br)cc2OC[C@@H](Cc2ccccc2)N1Cc1cn(Cc2ccc(C(F)(F)F)cc2)nn1	nt	nt	nt	7	nt	nt
COc1cc(NC(=O)CSc2ncccc2C(=O)OC(C)C)cc(OC)c1	23173*	3	-2	0	0	-3
CCN(CC)c1ccc(C=Nn2c(C)nnc2C)cc1	nt	nt	nt	12	nt	nt
CCNC(=O)CC1C(=O)N(c2ccccc2)C(=O)N1CCc1ccc(OC)c(OC)c1 (centres undefined)	22965*	0	?	-15	0	2
COc1ccc2c(c1)CCCN2C(=O)C1CCCN(S(=O)(=O)c2ccc(C)c(C)c2)C1 (centres undefined)	nt	nt	nt	1	nt	nt
Cc1nn(CC(=O)Nc2ccc(C(=O)N(C)C)cc2)c(=O)c2ccccc12	19106*	3	3	-9	0	5
COC(=O)c1cc(-c2ccc(F)c(Cl)c2)c(=O)n2c1CCC2	nt	nt	nt	0	nt	nt
CCn1c(=N)c(S(=O)(=O)c2ccc(C)cc2)cc2c(=O)n3ccccc3nc21	nt	4	nt	-10	nt	nt
COc1ccccc1CNS(=O)(=O)c1cc(CN2C(=O)c3cccnc3C2=O)ccc1OC	5539	-5	0	6	0	5
O=C(Nc1ccccc1Cl)c1cccc(NC(=O)C2C3CC4OC(=O)C2C4C3)c1 (centres undefined)	23034*	0	1	8	3	0
CC1(C)CC(=O)C2=C(C1)OC(N)=C(C#N)C21CCN(Cc2ccccc2)CC1	14003	5	-3	-10	4	4
SMILES	Bead autofluor	SARS 3CLpro inh	BoNT A protease	CCHF vOTU inh	Anthrax LF prot	BoNT F protease
N/C(=N\OC(=O)CCC1CCCCC1)c1cccnc1	21493*	-2	-2	7	-4	-2
CCOC(=O)CC[C@@]1(C(=O)OCC)C[C@@H](CC(=O)NCCCN2CCCC2=O)C(=O)N2CCCC=C21	nt	nt	nt	-2	nt	nt
CC(=O)NCCn1c(SCC(=O)NCCC2=CCCCC2)nc2ccccc2c1=O	24653*	-4	-5	-3	-3	-9
CCOC(=O)C1=C(CC)OC(N)=C(C#N)C1c1cc(OC)ccc1OC (centres undefined)	21578*	-5	?	9	0	-8
COC(=O)C1=C(C)N(Cc2ccccc2C(F)(F)F)C(=NCc2cc(OC)c(OC)c(OC)c2)NC1c1ccccc1 (centres undefined)	nt	nt	nt	23	nt	nt
O=C(Nc1nc(COc2ccccc2)cs1)C1CCC1	4378	2	0	-11	-4	0
COc1cccc2cc(NC(=O)C3CCCCC3)c(=O)oc12	21365*	-2	?	-9	0	5
CC(=O)C(N=Nc1ccccc1)(Sc1nnc(-c2ccccc2)n1-c1ccccc1)C(=O)Nc1ccccc1 (centres undefined)	19172*	3	3	6	-3	4
Cn1c(=O)c2c(nc(NCCCO)n2Cc2cccc(Br)c2)n(C)c1=O	18885*	4	?	-6	-1	4
COC(=O)c1cc(-c2cccc3ccccc23)c(=O)n2c1CCC2	nt	nt	nt	-4	nt	nt
Cc1ccc2c3c(c(SCC(=O)Nc4nonc4C)nc2c1)CCCC3	23233*	-2	?	2	-3	-1
C=CCn1c(C)cc(C)c(C#N)c1=O	22789*	-4	0	5	-5	1
COc1ccc(OCCCC(=O)Nc2cc(Cl)ccc2-n2cncn2)cc1	17700*	nt	-87	-9	-20	-131
Cc1ccc(S(=O)(=O)NCCn2c(C)cc3ccccc32)cc1	nt	1	nt	nt	nt	nt
CCCCC(=O)Nc1cccc(NC(=O)c2ccc(Br)o2)c1	16352*	3	0	-8	-4	-2
Cc1ccc(N(C(C)C(=O)N2CCCCC2)S(C)(=O)=O)cc1C (centres undefined)	22154*	-1	2	0	2	4
Cc1c(C(=O)NC2=NCCS2)oc2ccccc12	21128*	-5	-1	16	-1	-12
CCOC(=O)[C@]12CCCCC/C=C\1N(CCc1ccc(Cl)cc1)C(=O)[C@H]2CC(=O)NCC12CC3CC(CC(C3)C1)C2	nt	nt	nt	22	nt	nt
CC(C)(C)c1ccc(C#C[C@@H]2C=C[C@H](O)[C@@H](COC(=O)Nc3ccccc3)O2)cc1	nt	nt	nt	23	nt	nt
O=C(O)CCCc1nc(-c2ccccc2)no1	16634*	-2	0	-2	-3	-2
COC(=O)C1=C(C)N(C)C(=O)NC1c1cc(Cl)cc(Cl)c1OC (centres undefined)	17435*	1	?	6	0	-5
CCCCCCCCN1C(=O)[C@@H](CC(=O)NCCc2ccccc2OC)C[C@@]2(C(=O)OC)C1=C[C@H](COCc1ccccc1)O[C@@H]2C	nt	nt	nt	13	nt	nt
CCCCNc1cccc2c1S(=O)(=O)N[C@H](Cc1ccccc1)CO2	nt	nt	nt	20	nt	nt
O=C(OC12CCCN(C1)/C(=C/c1cccnc1)C2)C1CCCCC1 (centres undefined)	nt	nt	nt	4	nt	nt
